Test results as given in PubChem BioAssay (Tox21).
Where “and” joins values, the source holds several entries; their conditions need not be identical. Identical values can stand only once. Records with an inconclusive call do not appear. Where a call stands in place of a potency, no number is given. More than one record can exist for a structure, and the calls need not agree. Calls of active or inactive are those of the source. Unless noted, the call rests on the fitted dose curve; in most records, active means well fitted curve in the direction sought with a large enough effect in the repeat runs; inconclusive means weak or mixed curves; inactive means no such curve, though single readings can be large; an effect the other way counts as inactive or inconclusive.

How the values were obtained:
[1] = qHTS assay to identify aromatase inhibitors - cell viability counter screen (AID 743084);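 further: cells stimulated with testosterone during compound exposure; nearly all actives have a fitted effect of over 55% in size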; further: potency means the concentration at half of the fitted maximal effect
[2] = target: Aryl hydrocarbon receptor (Homo sapiens) (UniProt P35869); assay: qHTS assay to identify small molecule that activate the aryl hydrocarbon receptor (AhR) signaling pathway (AID 743085); further: nearly all actives have a fitted effect of over 15% in size; further: potency means the concentration at half of the fitted maximal effect;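 on activation: HG2L7.5c1 human HepG2 liver cells with stably integrated DRE-driven firefly reporter; series mostly up to about 70 µM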
Aryl hydrocarbon receptor (Homo sapiens), sequence (P35869 whole entry, looked up): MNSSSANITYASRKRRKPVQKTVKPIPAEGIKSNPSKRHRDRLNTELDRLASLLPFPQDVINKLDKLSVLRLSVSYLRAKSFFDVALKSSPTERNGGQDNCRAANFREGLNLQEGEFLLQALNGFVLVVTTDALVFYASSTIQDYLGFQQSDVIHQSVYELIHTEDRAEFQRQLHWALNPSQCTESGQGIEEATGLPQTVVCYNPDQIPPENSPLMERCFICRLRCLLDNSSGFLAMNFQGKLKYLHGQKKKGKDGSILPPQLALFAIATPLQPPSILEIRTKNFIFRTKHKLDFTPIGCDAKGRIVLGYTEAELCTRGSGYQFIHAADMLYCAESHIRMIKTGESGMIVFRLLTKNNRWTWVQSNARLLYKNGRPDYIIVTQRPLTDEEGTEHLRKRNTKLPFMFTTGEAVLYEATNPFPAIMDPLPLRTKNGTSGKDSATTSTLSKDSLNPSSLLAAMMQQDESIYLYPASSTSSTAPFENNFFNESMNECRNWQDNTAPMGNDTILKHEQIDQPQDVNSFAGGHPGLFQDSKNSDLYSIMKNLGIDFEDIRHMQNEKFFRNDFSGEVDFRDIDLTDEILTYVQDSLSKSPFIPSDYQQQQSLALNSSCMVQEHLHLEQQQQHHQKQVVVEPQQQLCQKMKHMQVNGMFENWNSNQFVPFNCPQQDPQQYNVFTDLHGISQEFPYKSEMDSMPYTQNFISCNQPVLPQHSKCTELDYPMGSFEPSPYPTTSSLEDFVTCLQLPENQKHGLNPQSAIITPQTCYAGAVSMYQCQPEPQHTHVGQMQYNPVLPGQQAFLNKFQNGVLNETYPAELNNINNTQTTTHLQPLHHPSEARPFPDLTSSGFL
How it was run: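 Luminescence read-out: ONE-Glo reagent, 30 min at room temperature, in HG2L7.5c1 HepG2 reporter cells treated 24 h at 37C. Viability was measured beforehand by CellTiter-Fluor fluorescence after 30 min at 37C.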

[3] = qHTS assay to identify small molecule that activate the aryl hydrocarbon receptor (AhR) signaling pathway - cell viability counter screen (AID 743086); further: nearly all actives have a fitted effect of over 45% in size; further: potency means the concentration at half of the fitted maximal effect
How it was run: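 HepG2-AhR-luc (HG2L7.5c1) cells, 4000/well, were preincubated 5 h at 37C, exposed to compound in qHTS format for 24 hr at 37C, then given CellTiter-Fluor for 30 min; viability was read as fluorescence in the reporter wells.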

[4] = target: Peroxisome proliferator-activated receptor gamma (Homo sapiens) (UniProt P37231); assay: qHTS assay to identify small molecule agonists of the peroxisome proliferator-activated receptor gamma (PPARg) signaling pathway (AID 743094; active means well fitted activation curve with a large enough effect in the signal ratio in the repeat runs, not every such curve was filed as active; the % refers to the signal ratio)
Peroxisome proliferator-activated receptor gamma (Homo sapiens), sequence (P37231 whole entry, looked up): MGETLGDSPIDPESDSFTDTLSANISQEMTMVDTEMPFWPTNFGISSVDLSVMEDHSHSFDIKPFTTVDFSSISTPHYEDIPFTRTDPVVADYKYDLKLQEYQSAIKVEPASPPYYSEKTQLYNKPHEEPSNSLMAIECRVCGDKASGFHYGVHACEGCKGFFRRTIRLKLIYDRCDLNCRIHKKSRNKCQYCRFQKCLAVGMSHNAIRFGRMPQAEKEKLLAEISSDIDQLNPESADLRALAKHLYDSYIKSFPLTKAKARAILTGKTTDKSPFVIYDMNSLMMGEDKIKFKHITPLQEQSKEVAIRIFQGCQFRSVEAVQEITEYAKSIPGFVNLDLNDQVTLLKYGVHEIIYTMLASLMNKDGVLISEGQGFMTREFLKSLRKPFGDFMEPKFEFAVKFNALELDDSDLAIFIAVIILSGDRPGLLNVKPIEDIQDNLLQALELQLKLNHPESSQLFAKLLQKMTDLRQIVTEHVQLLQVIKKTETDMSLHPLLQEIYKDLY
How it was run: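 Cells from the PPARg UAS-bla HEK293H line are plated and incubated 5 h at 37C. Compounds in DMSO are pinned in and left 17 h at 37C. LiveBLAzer B/G substrate is then added for 1 h at room temperature before fluorescence is measured.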

[5] = target: Peroxisome proliferator-activated receptor gamma (Homo sapiens) (UniProt P37231); assay: qHTS assay to identify small molecule antagonists of the peroxisome proliferator-activated receptor gamma (PPARg) signaling pathway (AID 743191; calls by dose curve; further: nearly all actives have a fitted effect of over 30% in size; further: potency means the concentration at half of the fitted maximal effect)
How it was run: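 GeneBLAzer PPARg UAS-bla HEK293H cells carrying a UAS-driven beta-lactamase reporter were plated at 3000 cells/well, preincubated 5 h at 37C, then given compound for 17 h at 37C; LiveBLAzer B/G FRET substrate was read after 1 h at room temperature.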

[6] = qHTS assay to identify small molecule antagonists of the peroxisome proliferator-activated receptor gamma (PPARg) signaling pathway - cell viability counter screen (AID 743194); settings: Potency: co-treated with 50 nM rosiglitazone unless noted; further: nearly all actives have a fitted effect of over 55% in size; further: potency means the concentration at half of the fitted maximal effect
How it was run: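 PPARg-UAS-bla HEK293H cells were plated, rested 5 h at 37 C, then treated with compounds plus rosiglitazone (50 nM final) for 17 h at 37 C; viability was then read by CellTiter-Glo luminescence after 30 min at room temperature.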

[7] = qHTS assay for small molecule agonists of the antioxidant response element (ARE) signaling pathway (AID 743202; active means well fitted activation curve with a large enough effect in the signal ratio in the repeat runs, not every such curve was filed as active; the % refers to the signal ratio; further: potency means the concentration at half of the fitted maximal effect)
How it was run: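 Following a 16 h, 37 C exposure of reporter HepG2 cells (ARE-driven beta-lactamase, 2,000 cells/well) to compounds, FRET substrate was applied for 2 h at room temperature and fluorescence intensity recorded.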

[8] = qHTS assay for small molecule agonists of the antioxidant response element (ARE) signaling pathway - cell viability counter screen (AID 743203; calls by dose curve; further: nearly all actives have a fitted effect of over 55% in size; further: potency means the concentration at half of the fitted maximal effect)
How it was run: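 Cytotoxicity was tested in parallel with the ARE reporter screen. ARE-bla HepG2 cells were exposed to compounds for 16 hrs, and viability was taken from CellTiter-Glo luminescence.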

[9] = qHTS assay for small molecule activators of the heat shock response signaling pathway - cell viability counter screen (AID 743209); further: nearly all actives have a fitted effect of over 50% in size; further: potency means the concentration at half of the fitted maximal effect
How it was run: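 Cytotoxicity counter screen run in parallel with the HSE beta-lactamase reporter, using the same wells. HeLa HSE-bla cells received compound for 5 h at 37 C; ATP-based CellTiter-Glo luminescence was measured after 30 min at room temperature.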

[10] = qHTS assay to identify small molecule agonists of the peroxisome proliferator-activated receptor delta (PPARd) signaling pathway - cell viability counter screen (AID 743211); further: nearly all actives have a fitted effect of over 55% in size; further: potency means the concentration at half of the fitted maximal effect
How it was run: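 Read-out: CellTiter-Glo luminescence, 30 min RT, measured in the same wells as the beta-lactamase reporter. Cells: GeneBLAzer PPAR delta UAS-bla HEK293H, 3000 cells/well, compound exposure 17 h at 37C.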

[11] = qHTS assay to identify small molecule agonists of the farnesoid-X-receptor (FXR) signaling pathway - cell viability counter screen (AID 743218); further: nearly all actives have a fitted effect of over 45% in size; further: potency means the concentration at half of the fitted maximal effect
How it was run: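 Cells were seeded, left 5 h at 37 C and 5% CO2, then dosed with compound in DMSO for 16 h. After the beta-lactamase FRET read, CellTiter-Glo was added and luminescence measured 30 min later.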

[12] = qHTS assay to identify small molecule antagonists of the farnesoid-X-receptor (FXR) signaling pathway - cell viability counter screen (AID 743221; active means well fitted cell-killing curve with a large enough effect in the repeat runs, not every such curve was filed as active; further: nearly all actives have a fitted effect of over 50% in size; further: potency means the concentration at half of the fitted maximal effect)
How it was run: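 HEK 293T FXR-bla cells, 5 h pre-incubation; compound + CDCA 50 uM final, 16 h, 37 C; beta-lactamase FRET read first, then CellTiter-Glo luminescence, 30 min RT.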

[13] = qHTS assay for small molecule activators of the heat shock response signaling pathway (AID 743210; active means well fitted activation curve with a large enough effect in the signal ratio in the repeat runs, with a control signal flat, not every such curve was filed as active; the % refers to the signal ratio; further: series mostly up to about 63 µM)
How it was run: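 Heat shock element–beta-lactamase HeLa reporter cells; qHTS with compounds for 5 h at 37 C; detection by FRET substrate fluorescence after 2.5 h at RT.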

[14] = target: Bile acid receptor (Homo sapiens) (UniProt Q96RI1); assay: qHTS assay to identify small molecule antagonists of the farnesoid-X-receptor (FXR) signaling pathway (AID 743217; active means well fitted inhibition curve with a large enough effect in the signal ratio in the repeat runs, not every such curve was filed as active; the % refers to the signal ratio; further: potency means the concentration at half of the fitted maximal effect)
Bile acid receptor (Homo sapiens), sequence (Q96RI1 whole entry, looked up): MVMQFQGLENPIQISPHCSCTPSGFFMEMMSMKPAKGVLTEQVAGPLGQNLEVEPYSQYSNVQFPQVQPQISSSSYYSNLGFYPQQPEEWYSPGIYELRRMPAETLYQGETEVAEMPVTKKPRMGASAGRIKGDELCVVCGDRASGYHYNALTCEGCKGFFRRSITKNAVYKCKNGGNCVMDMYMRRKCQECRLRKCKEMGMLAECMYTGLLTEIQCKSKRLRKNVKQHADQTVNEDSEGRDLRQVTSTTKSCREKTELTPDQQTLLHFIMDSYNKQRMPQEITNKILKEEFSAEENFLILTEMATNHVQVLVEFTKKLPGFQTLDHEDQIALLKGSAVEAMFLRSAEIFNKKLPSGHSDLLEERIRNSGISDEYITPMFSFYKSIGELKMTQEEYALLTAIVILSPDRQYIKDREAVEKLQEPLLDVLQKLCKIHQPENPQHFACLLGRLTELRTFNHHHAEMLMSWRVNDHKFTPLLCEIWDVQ
How it was run: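 Cells carrying a UAS-driven beta-lactamase reporter (GeneBLAzer FXR-UAS-bla HEK 293T) were plated and rested 5 h at 37 °C. Compounds in DMSO were added alongside chenodeoxycholic acid agonist at 50 uM final and left 16 h at 37 °C before FRET substrate readout.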

[15] = target: Bile acid receptor (Homo sapiens) (UniProt Q96RI1); assay: qHTS assay to identify small molecule agonists of the farnesoid-X-receptor (FXR) signaling pathway (AID 743220; active means well fitted activation curve with a large enough effect in the signal ratio in the repeat runs, not every such curve was filed as active; the % refers to the signal ratio)
How it was run: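 FXR-UAS-bla HEK 293T cells carrying a UAS-driven beta-lactamase reporter were plated for 5 h at 37C/5% CO2, then exposed to DMSO-dissolved Tox21 10K compounds for 16 h at 37C. A LiveBLAzer B/G FRET substrate was loaded for 2 h at room temperature before fluorescence reading.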

[16] = target: Vitamin D3 receptor (Homo sapiens) (UniProt P11473); assay: qHTS assay to identify small molecule agonists of the vitamin D receptor (VDR) signaling pathway (AID 743222; calls by dose curve)
Vitamin D3 receptor (Homo sapiens), sequence (P11473 whole entry, looked up): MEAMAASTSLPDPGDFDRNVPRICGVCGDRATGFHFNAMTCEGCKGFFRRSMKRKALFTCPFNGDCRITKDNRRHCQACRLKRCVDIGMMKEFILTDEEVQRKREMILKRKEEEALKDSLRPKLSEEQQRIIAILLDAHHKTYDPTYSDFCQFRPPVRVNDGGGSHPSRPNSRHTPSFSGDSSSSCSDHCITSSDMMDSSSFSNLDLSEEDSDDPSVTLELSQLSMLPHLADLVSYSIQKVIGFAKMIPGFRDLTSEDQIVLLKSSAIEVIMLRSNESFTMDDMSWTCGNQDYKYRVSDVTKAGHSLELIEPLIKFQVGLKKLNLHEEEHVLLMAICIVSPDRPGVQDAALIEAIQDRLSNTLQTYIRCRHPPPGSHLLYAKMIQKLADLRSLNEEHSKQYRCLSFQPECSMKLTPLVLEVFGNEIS
How it was run: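 Cells carrying a VDR-driven beta-lactamase reporter are seeded at 2,000 per well and rested 4 h. Compounds in DMSO are added for 16 h at 37C, and FRET substrate fluorescence is measured after 2 h at room temperature.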

[17] = target: Vitamin D3 receptor (Homo sapiens) (UniProt P11473); assay: qHTS assay to identify small molecule antagonists of the vitamin D receptor (VDR) signaling pathway (AID 743223; active means well fitted inhibition curve with a large enough effect in the signal ratio in the repeat runs, not every such curve was filed as active; the % refers to the signal ratio; further: potency means the concentration at half of the fitted maximal effect)
How it was run: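 Beta-lactamase reporter read-out: FRET substrate fluorescence after 2 h at room temperature, following 16 h exposure of VDR-bla cells to test compound plus 3 nM (final) 1alpha,25-dihydroxyvitamin D3 agonist at 37C.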

[18] = qHTS assay to identify small molecule antagonists of the peroxisome proliferator-activated receptor delta (PPARd) signaling pathway - cell viability counter screen (AID 743213); further: nearly all actives have a fitted effect of over 50% in size; further: potency means the concentration at half of the fitted maximal effect
How it was run: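 Agonist-stimulated (L165041, 300 nM final) HEK293H PPARd UAS-bla cells are exposed to compounds for 17 h at 37 C, and ATP-based luminescence (CellTiter-Glo) from the same wells reports cytotoxicity.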

[19] = target: Peroxisome proliferator-activated receptor delta (Homo sapiens) (UniProt Q03181); assay: qHTS assay to identify small molecule agonists of the peroxisome proliferator-activated receptor delta (PPARd) signaling pathway (AID 743212; calls by dose curve)
Peroxisome proliferator-activated receptor delta (Homo sapiens), sequence (Q03181 whole entry, looked up): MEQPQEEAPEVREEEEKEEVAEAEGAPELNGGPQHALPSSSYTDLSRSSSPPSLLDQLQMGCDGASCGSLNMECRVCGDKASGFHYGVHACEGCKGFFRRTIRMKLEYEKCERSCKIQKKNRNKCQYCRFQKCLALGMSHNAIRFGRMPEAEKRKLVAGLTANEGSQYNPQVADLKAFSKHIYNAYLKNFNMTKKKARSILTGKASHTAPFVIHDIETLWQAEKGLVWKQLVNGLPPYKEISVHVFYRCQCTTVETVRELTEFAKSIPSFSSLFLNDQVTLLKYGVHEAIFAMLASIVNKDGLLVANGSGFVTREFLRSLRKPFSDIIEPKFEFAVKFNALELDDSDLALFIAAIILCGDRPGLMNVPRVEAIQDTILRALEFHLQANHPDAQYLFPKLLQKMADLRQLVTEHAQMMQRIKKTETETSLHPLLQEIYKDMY
How it was run: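 Beta-lactamase reporter read by fluorescence (LiveBLAzer B/G FRET, 2 h, room temperature). Test agents, in DMSO, incubated at 37 C with PPARd-bla HEK293H cells.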

[20] = target: Peroxisome proliferator-activated receptor delta (Homo sapiens) (UniProt Q03181); assay: qHTS assay to identify small molecule antagonists of the peroxisome proliferator-activated receptor delta (PPARd) signaling pathway (AID 743215; active means well fitted inhibition curve with a large enough effect in the signal ratio in the repeat runs, not every such curve was filed as active; the % refers to the signal ratio; further: series mostly up to about 62 µM)
How it was run: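 Cells: HEK293H with a UAS-driven beta-lactamase reporter responsive to PPARd. Compounds were co-added with L165041 (300 nM, final) and incubated 17 h at 37 C before a 2 h room-temperature FRET substrate step and fluorescence reading.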

Structure (SMILES) | Potency [1] | Potency [2] | Potency [3] | outcome [4] | Potency [5] | Potency [6] | Potency [7] | Potency [8] | Potency [9] | Potency [10] | Potency [11] | Potency [12] | outcome [13] | Potency [14] | outcome [15] | outcome [16] | Potency [17] | Potency [18] | outcome [19] | outcome [20]
O=c1[nH]c(=O)n(Cl)c(=O)n1Cl | inactive | inactive | inactive | inactive | inactive | inactive | inactive | inactive | inactive | inactive | inactive | inactive |  |  |  |  |  |  |  | 
CCNc1nc(Cl)nc(NCC)n1 | inactive | inactive | inactive | inactive | inactive | inactive | inactive | inactive | inactive | inactive | inactive | inactive | inactive | inactive | inactive | inactive | inactive |  |  | 
Nc1ccc(-c2ccc(N)c(Cl)c2)cc1Cl | inactive | 7.74 µM (active) and 6.4 µM (active) and 19.3 µM (active) | inactive | inactive | inactive and 49 µM (active) | inactive | 1.38 µM (active) and 2.02 µM (active) and 1.72 µM (active) | inactive | inactive | inactive | inactive | inactive |  |  |  | inactive | inactive | inactive |  | 
CCOP(=S)(OCC)Oc1ccc2c(C)c(Cl)c(=O)oc2c1 | inactive | 596 nM (active) and 98 nM (active) | inactive | inactive |  | inactive | inactive | inactive | inactive | inactive | inactive | inactive | inactive |  |  |  |  |  | inactive | inactive
CC(=O)[O][Hg][c]1ccccc1 | 5.31 µM (active) and 1.36 µM (active) and 770 nM (active) | inactive | 9.44 µM (active) and 4.29 µM (active) and 4.86 µM (active) |  |  | 686 nM (active) and 309 nM (active) and 1.88 µM (active) |  | 762 nM (active) and 433 nM (active) and 1.19 µM (active) | 1.22 µM (active) and 1.1 µM (active) and 2.11 µM (active) | 611 nM (active) and 977 nM (active) and 2.98 µM (active) | 968 nM (active) and 871 nM (active) and 2.11 µM (active) | 1.09 µM (active) and 1.1 µM (active) and 2.98 µM (active) |  | 0.776 µM (active) |  | inactive | 863 nM (active) and 2.13 µM (active) |  |  | 
CCCCCCCCCCCC(=O)O | inactive |  | inactive |  |  | inactive | inactive | inactive | inactive | inactive | inactive | inactive |  |  |  |  |  |  |  | 
CCCC[N+]1(C)CCCCC1 | inactive | inactive | inactive |  |  | inactive | inactive | inactive | inactive | inactive | inactive | inactive |  |  |  | inactive | inactive |  |  | 
O=S(=O)(O)O | inactive | inactive | inactive |  |  | inactive | inactive | inactive | inactive | inactive | inactive | inactive |  |  |  |  |  |  |  | 
CC[N+](CC)(CC)CC | inactive | inactive | inactive |  |  | inactive | inactive | inactive | inactive | inactive | inactive | inactive | inactive |  |  | inactive | inactive |  |  | 
CCCC[n+]1cccc(C)c1 | inactive | inactive | inactive |  |  | inactive | 60.9 µM (active) and inactive | inactive | inactive | inactive | inactive | inactive | inactive |  |  |  |  |  |  | 
CCCC[n+]1ccccc1 | inactive | inactive | inactive |  |  | inactive | inactive | inactive | inactive | inactive | inactive | inactive |  |  |  |  |  | inactive |  | 
CCCCCCCCCCCCn1cc[n+](C)c1 |  |  |  |  |  |  | inactive |  |  |  |  |  | inactive |  |  |  | 55 µM (active) |  |  | 
CCCCCC[n+]1ccccc1 | inactive | inactive | inactive |  |  | inactive | 43.2 µM (active) and inactive and 17.2 µM (active) | inactive | inactive | 55.5 µM (active) and 55.3 µM (active) and inactive | inactive | inactive | inactive |  |  |  |  |  |  | 
Cc1cc(-c2ccc(N)c(C)c2)ccc1N | inactive |  | inactive | inactive | inactive | inactive | 8.73 µM (active) | inactive | inactive | inactive | inactive | inactive | inactive |  |  | inactive | inactive |  |  | 
CCCCCCCCCCCCOS(=O)(=O)O | inactive |  | inactive |  |  | inactive | inactive | inactive | inactive | 38.9 µM (active) and inactive | 49 µM (active) and 24.5 µM (active) and inactive | inactive |  |  |  |  |  | 38.9 µM (active) and inactive |  | 
C=CCOC(Cn1ccnc1)c1ccc(Cl)cc1Cl (stereo not drawn) | inactive |  | inactive | inactive | inactive | inactive |  | inactive | inactive | 49 µM (active) and inactive | inactive | inactive |  |  |  | inactive | inactive |  |  | 
CCC[N+]1(C)CCCC1 |  |  | inactive |  |  | inactive | inactive | inactive | inactive | inactive | inactive | inactive | inactive |  |  |  |  | inactive | inactive | inactive
CCCCn1cc[n+](C)c1 | inactive | inactive | inactive |  |  | inactive | inactive | inactive | inactive | inactive | inactive | inactive |  |  |  |  |  |  |  | 
